This note sets out measurements from PubChem BioAssay AID463173 (ICCB-Longwood Screening Facility, Harvard Medical School, 2010).

The whole screen tested about 52,000 compounds, of which about 1,700 (3.3%) were called active. The sample holds actives, similar compounds and a random draw of the others, so the mix is not that of the screen. A number with no mark means an inactive call. Cut-off read from the data, not from the text of the source: active = survival mostly below about 52% (no sharp cut-off); inactive = mostly above about 56%.

For this assay, the system named is Wild type. Nature of the assay: growth inhibition of S. aureus wild type versus tarO mutant, primary screen, teichoic acid synthesis inhibitors, RN4220, OD600 (AID 463173). To be noted: S. aureus RN4220 wild type/DeltatarO growth, OD600, 18 h, hits give low values, screened at 18.75 µg/mL (by protocol).
Turning to `Cc1ccc(CN2C(=O)C(=O)c3cc(Br)cc(C)c32)cc1`, the survival was 40%.

Consider `COc1ccc(C2=C(Nc3ccc(Br)c(C)c3)c3ccccc3C2=O)cc1`, for which the survival was 20% (active).

With `Cc1ccc(-c2noc(CNC(=O)c3ccc(C(C)(C)C)cc3)n2)cc1`, the survival was 89%.

As for `CC(C)c1ccc(C(=O)Nc2cccc3cccnc23)cc1`, the survival was -3% (active).

Consider `Cc1cc2oc(C(=O)Nc3ccc(S(=O)(=O)N4CCCCCC4)cc3)cc(=O)c2cc1C`, for which the survival is 80%.

For `Cc1cccc(N2CCN(C(=O)c3cnn(-c4ccc(F)cc4F)c3C3CCN(C(=O)OC(C)(C)C)CC3)CC2)c1C`, the survival is 99%.

`Cc1ccc(NC(=O)Cc2c(C(=O)O)c(C)cn2C)cc1Cl`: the survival is 87%.

Turning to `Cc1ccc(CNC(=O)CCc2c(C)nn(-c3ccc(N4CCOCC4)nn3)c2C)cc1`, the survival is 135%.

Consider `Cc1ccc(C)c(NC(=O)NCc2ccc3c(c2)CCN3C(=O)c2ccccc2)c1`, for which the survival is 66%.

For `CN(CC(=O)NCc1ccccc1)S(=O)(=O)c1ccc2[nH]c3c(c2c1)CCCC3`, the survival was 72%.

For `COc1ccc(-c2nnc(SCC(=O)NCCC(C)C)nc2-c2ccc(OC)c(OC)c2)cc1OC`, the survival was 71%.

Take `Cn1cnc2c(=O)oc3ccc(S(=O)(=O)N4CCN(c5ccccc5)CC4)cc3c21`: the survival was 87%.

For the compound `Cc1ccc(NC(=O)C(Cc2ccccc2)n2cccc2)cc1` (configuration not stated), the survival was 96%.

Consider `CCOC(=O)c1ccc(NC(=O)CC2C(=O)N(c3ccccc3)C(=O)N2Cc2ccc(C)cc2)cc1` (configuration not stated), for which the survival was 58%.

Turning to `COc1ccc(Cn2c(SCC(=O)Nc3ccc(OC)cc3)nc3ccccc32)cc1`, the survival was 85%.

`Cc1ccc(OCC(=O)Nc2ccc3nc(SCCOc4ccccc4)sc3c2)cc1`: the survival is 99%.

For the compound `CC1(C)CC(=O)C/C(=N\NC(=O)CCc2ccccc2)C1`, the survival was 122%.

As for `Cc1ccc(O)c(C2=Nc3ccccc3N=C(c3cccc(F)c3)C2)c1`, the survival is 139%.

As for `CCn1c(N2CCN(C(=O)Nc3ccc(Cl)c(C(F)(F)F)c3)CC2)nc2ccccc21`, the survival is 0% (active).

With `CCOC(=O)c1ccc(CN(Cc2ccccc2)S(=O)(=O)c2ccc(Cl)cc2)cc1`, the survival is 0% (active).

For `CCOc1ccc(NS(=O)(=O)c2ccc3[nH]cc(C(=O)NC4CCCC4)c(=O)c3c2)cc1`, the survival is 55%.

For the compound `COc1ccc2c(c1)cc1c(=O)n(CC(=O)NCCc3ccccc3)nc(C)n12`, the survival is 81%.

As for `CC(C)NC(=O)c1nc2ccccc2s1`, the survival is 120%.

Take `CCCCn1c(COc2cccc(OC)c2)nc2ccccc21`: the survival was 88%.

For `CCOc1cc(Cn2c(-c3ccc(O)c(OCC)c3)nc3ccccc32)ccc1O`, the survival is 80%.

As for `Cc1ccc(-c2[nH]c3ccccc3c2SCCNC(=O)c2ccc(S(=O)(=O)N3CCOCC3)cc2)cc1`, the survival was 81%.

Take `CCC1CN(C(=O)N2CCC(C(=O)NCc3cccc(OC)c3OC)CC2)c2cc(C)ccc2O1` (configuration not stated): the survival was 106%.

Take `CCOc1ccc(-c2cn3c(n2)sc2cc(C(=O)NCCCN4CCCCCC4)ccc23)cc1`: the survival was -1% (active).

As for `COc1cccc(NC(=O)Cn2c(=O)ccc3cc(S(=O)(=O)N4CCC(C)CC4)ccc32)c1`, the survival is 73%.

Take `CCOc1ccc(NC(=O)Cn2nnc(C(=O)NCc3cccs3)c2N)cc1`: the survival is 97%.

As for `Cc1ccc(C)c(NC(=O)N2CCC(CN3CCOCC3)CC2)c1`, the survival is 135%.

As to `CC(C)(C)OC(=O)N1CCC(c2c(C(=O)NCCN3CCOCC3)cnn2-c2ccc(F)cc2)CC1`, the survival is 89%.

As to `Cc1ccc(NS(=O)(=O)c2ccc3nc(-c4ccccc4)[nH]c3c2)c(Cl)c1`, the survival was 60%.

As to `CCCCN1CC(c2nc3ccccc3n2CCCCOc2c(C)cccc2C)CC1=O` (configuration not stated), the survival is 61%.

In the case of `COc1cccc(NC(=O)c2ccc(CN3CCN(c4ccccc4)CC3)cc2)c1`, the survival was 122%.

In the case of `Cc1cccc(-c2noc(CN(C(=O)COc3ccc(C(C)C)cc3)C(C)C)n2)c1`, the survival was 3% (active).

Consider `O=c1c2sc3ccccc3c2n(Cc2cccc(Cl)c2)c(=O)n1Cc1ccco1`, for which the survival was 68%.

Consider `CCc1ccccc1NS(=O)(=O)c1ccc2c(c1)CCN2C(=O)C1CC1`, for which the survival is 72%.

`COc1cc(NC(=O)CN(C)S(=O)(=O)c2ccc3c(c2)CCCC(=O)N3)cc(OC)c1OC`: the survival was 81%.

`CCOC(=O)c1ccccc1NC(=O)CCOc1ccccc1`: the survival is 6% (active).

On to `CN1CN2C(=O)N3CN(C)CN4C(=O)N(C1)C2C34` (configuration not stated), for which the survival is 110%.

As for `O=C(NCc1cccc(F)c1)c1ccc2nc(CCc3ccccc3)oc2c1`, the survival was 71%.

Take `O=C(CCN1CCOCC1)N1N=C(c2ccccc2)CC1c1ccco1` (configuration not stated): the survival was 104%.

Consider `CCOC(=O)c1c(NC(=O)c2cc(Cl)ccc2Cl)sc2c1CCCC2`, for which the survival is 76%.

In the case of `CCc1cccc(NC(=O)CN(c2ccc(C)c(C)c2)S(=O)(=O)c2ccsc2C(=O)OC)c1`, the survival is -6% (active).

On to `CCOCCCNC(=O)c1ccc2c(=O)n(CCc3ccccc3)c(=O)[nH]c2c1`, for which the survival is 79%.

Take `COc1ccccc1CNC(=O)CSC1=Nc2ccccc2N=C(c2ccc(F)cc2)C1`: the survival is 73%.

Consider `CC(=O)c1ccc(N2CCN(c3ccc(NC(=O)c4ccc(F)cc4)cc3C(=O)O)CC2)cc1`, for which the survival was 14% (active).

For the compound `CC1CCCN(c2ccc(C(=O)NCc3ccccc3)cn2)C1` (configuration not stated), the survival was 103%.

As for `COc1ccccc1CNC(=O)C1CCCN(S(=O)(=O)c2ccc3c(c2)oc(=O)n3C)C1` (configuration not stated), the survival is 92%.

Regarding `O=C(NCC1CCN(Cc2cccc(Cl)c2)CC1)Nc1cc(Cl)ccc1Cl`, the survival is -1% (active).

Turning to `Cc1c(Cl)cccc1-n1nc(C)c2c(C)cc(=O)n(CC(=O)N3CCCc4ccccc43)c21`, the survival is 71%.

In the case of `Cc1ccc(NCc2cc3cc4c(cc3n(CC(=O)Nc3ccc(C)cc3)c2=O)OCCO4)cc1`, the survival is 0% (active).

In the case of `COc1ccc(-c2nc3ccccc3o2)cc1NC(=O)Cc1ccc(Cl)cc1`, the survival was 68%.

Consider `Cc1nc(-c2ccccc2)sc1CCNC(=O)C(=O)Nc1ccc(F)c(Cl)c1`, for which the survival was 1% (active).

With `Cc1ccc(CCNC(=O)c2cc3c(s2)-c2ccccc2OC3)cc1`, the survival is 95%.

Consider `CCCCC(=O)Nc1nnc(SCc2cc(=O)n3cc(C)ccc3n2)s1`, for which the survival is 63%.

For `CCOC(=O)N1CCN(C(=O)CN(c2cccc(Cl)c2)S(=O)(=O)c2ccccc2)CC1`, the survival was 63%.

Turning to `CCCCCCC1CC=C(C(=O)O)CC1` (configuration not stated), the survival was 110%.

On to `Fc1cccc(NCc2cccn2-c2nnc(N3CCOCC3)s2)c1`, for which the survival was 77%.

In the case of `CCC(=O)N(CCC(c1ccccc1)c1ccc2c(c1)OCO2)Cc1ccc(OC(C)C)cc1` (configuration not stated), the survival was 1% (active).

Turning to `CCCNC(=O)Cn1nc(-c2ccc(F)cc2)c2cnc3ccc(F)cc3c21`, the survival is 82%.

On to `Cc1ccc(C(=O)NCc2nnnn2-c2ccc(C)c(C)c2)cc1`, for which the survival was 82%.

Take `Cc1oc(-c2cccc(Cl)c2)nc1CN1CCCC(C(=O)NCc2ccc(F)cc2)C1` (configuration not stated): the survival is 64%.

Take `COc1ccc(-c2cc(C(F)(F)F)nc(SCC(=O)N(C)Cc3ccccc3)n2)cc1OC`: the survival is 45%.

`CCC1CCCCN1C(=O)CSc1nc(-c2ccc(OC)c(OC)c2)cc(C(F)(F)F)n1` (configuration not stated): the survival was -15% (active).

Take `CC1CCCN(C(=O)Cn2ncc3c([nH]c4ccccc43)c2=O)C1` (configuration not stated): the survival was 81%.

Regarding `CCOc1ccc(-n2c(SC(C)C(=O)OC)nc3c([nH]c4ccccc43)c2=O)cc1` (configuration not stated), the survival is -2% (active).

With `CCN(CC)c1ccc(NC(=O)CCc2nc3cccnc3n2Cc2cccs2)c(C)c1`, the survival was 73%.

`CC(C)(C)n1cnc2cc(NS(=O)(=O)c3ccccc3)ccc21`: the survival was 112%.

As for `CSc1nc(C)cc(Nc2cccc(C(=O)O)c2)n1`, the survival was 87%.

Take `Cc1ccc(CN2CCCn3nc(C(=O)NC(C)C)cc3C2=O)cc1`: the survival is -2% (active).

In the case of `Cc1ccc(C(=O)N2c3ccc(C)cc3C(C)(c3ccccc3)CC2(C)C)cc1` (configuration not stated), the survival is 2% (active).

`CCOC(=O)N1CCC(NC(=O)c2cnn(-c3ccc(F)cc3F)c2C2CCN(C(=O)OC(C)(C)C)CC2)CC1`: the survival was 82%.

As for `COc1ccc(/C=C/C(=O)Nc2ccc(Cl)c(Cl)c2)cc1`, the survival is 80%.

Regarding `Cc1ccc(NC2=C(CC(=O)O)C(c3ccc(F)cc3)N(c3ccc(C)cc3)C2=O)cc1` (configuration not stated), the survival was 74%.

In the case of `COc1ccccc1C(=O)NCCn1cc(SCc2ccccc2Cl)c2ccccc21`, the survival is 28%.

For `CCn1c(SCCOc2ccccc2F)nc2ccccc21`, the survival was -1% (active).

Turning to `COc1ccc(NC(=O)CN2C(=O)CCc3cc(S(=O)(=O)N4CCOCC4)ccc32)c(OC)c1`, the survival was 66%.

For the compound `COc1ccc(-c2cn3nc(N4CCC(C(=O)Nc5ccc(Cl)cc5C)CC4)sc3n2)cc1`, the survival is 78%.

Take `COc1ccc(NC(=O)Nc2nnc(N(CC(C)C)CC(C)C)s2)c(OC)c1`: the survival is 96%.

On to `CCCSc1nc2sc3c(c2c(=O)n1-c1ccc(C)c(Cl)c1)CCN(C(C)=O)C3`, for which the survival is 87%.

Regarding `CCCNC(=O)Cn1nc(-c2ccc(OC)cc2)c2cnc3ccc(F)cc3c21`, the survival is 73%.

Turning to `COc1ccc(C(=O)NNc2ncnc3c2cnn3-c2ccc(C)c(Cl)c2)cc1`, the survival was 73%.

With `Cc1ccc(Cl)cc1N1CCN(C(=O)c2cn(CC(C)C)c(=O)c3c2c2ccccc2n3C)CC1`, the survival is 87%.

As for `COC(=O)c1ccc(Nc2nc(-c3ccccc3Cl)nc3ccccc23)cc1`, the survival is 36%.

Consider `CCOC(=O)c1c(NC(=O)c2ccc(S(=O)(=O)N(CC)CC)cc2)sc2c1CCCCC2`, for which the survival is 80%.
